# Experimental data as given in ChEMBL document CHEMBL3988442, “University of Dundee, Small-Polar-MMV Screening Library” (2021).
# Values joined by “and” are separate entries in the source; they are usually repeats but may differ in a detail not shown here. Equal entries are not always repeated. Among all 67,000 compounds or so, about 40 (0.06%) showed an effect of 50% or more. The list comes from a sample in which strong results are over-represented; it also holds similar structures and randomly drawn compounds.
# Molecular target: T1, Coenzyme A biosynthesis bifunctional protein CoaBC (Mycobacterium tuberculosis (strain ATCC 25618 / H37Rv)) (UniProt P9WNZ1)
# T1 sequence (whole entry): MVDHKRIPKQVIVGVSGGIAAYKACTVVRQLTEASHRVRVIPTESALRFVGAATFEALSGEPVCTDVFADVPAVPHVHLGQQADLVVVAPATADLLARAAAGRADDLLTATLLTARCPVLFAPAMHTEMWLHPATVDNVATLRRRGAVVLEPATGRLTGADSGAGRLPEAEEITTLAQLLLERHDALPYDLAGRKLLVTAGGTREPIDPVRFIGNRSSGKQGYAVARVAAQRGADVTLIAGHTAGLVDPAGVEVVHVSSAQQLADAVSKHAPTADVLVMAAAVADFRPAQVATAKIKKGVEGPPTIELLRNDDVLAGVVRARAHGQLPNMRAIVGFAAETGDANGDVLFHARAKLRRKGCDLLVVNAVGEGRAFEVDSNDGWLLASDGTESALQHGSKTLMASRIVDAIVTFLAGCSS
# Experiment: Biomol Green assay for MtCoaBC inhibitor, OD650 read
# Type: functional
# Set-up: scale not given: in the data most compounds retested in dose-response had high values
# Details: 30 µM
row,SMILES,Percent Effect
1,O=C(NC1CCN(C2CC2)CC1)c1cn(-c2ccc(Cl)cc2)nn1,3.19%
2,O=C(C1CCOCC1)N1CCN2C(=O)N(Cc3ccc(F)cc3)C[C@H]2C1,12%
3,CN(C)c1ncc(C(=O)N2C[C@H]3C[C@H](Oc4ccccc4)C[C@H]3C2)cn1,12.4%
4,COCCC(Cc1cccc(Br)c1)C(N)=O (configuration not stated),4.72%
5,O=C(COC[C@@H]1CC[C@H]2[C@H](CCN2Cc2ccco2)O1)N1CCCC1,9.53%
6,COCc1cccc(C(=O)N2C[C@H]3CC[C@@H]2CN(Cc2cscn2)C3)n1,1.53%
7,Cn1cc(CN2CC[C@H]3O[C@H](C(=O)NC4CC4)CC[C@H]32)c2ccccc21,-3.06%
8,COCCC(=O)NC[C@H]1CC[C@H](C(c2ccccn2)N(C)C)CC1 (some centres not stated),-1.84%
9,COc1cc(N2CC[C@@H]3O[C@H](C(=O)NCC4CC4)C[C@@H]32)ncn1,-0.37%
10,O=C1[C@H]2CN(C3CCOC3)C[C@H]2CN1c1ccccc1 (some centres not stated),2.66%
11,Cc1cc(CN2C[C@@H]3CCCO[C@@H]3[C@H](N(C)C(C)C)C2)no1,9.94%
12,O=C(CC1CC1)N1CC[C@H]2[C@@H]1CCC(=O)N2c1cccnc1,5.4%
13,CN1[C@H](Cn2cccn2)C[C@@H]2CN(Cc3cccs3)CC[C@@H]21,5.67%
14,CN(Cc1nnc2n1CCC2)S(=O)(=O)c1cc(Br)ccc1Br,3.23%
15,COCCNC(=O)C[C@@H]1COC[C@H]2CN(CC3CCOCC3)C[C@@H]12,-2.48%
16,Cc1ncsc1CN1C[C@@H]2COC[C@]2(COc2ccc(C#N)cn2)C1,2.8%
17,CNC(=O)[C@H]1C[C@@H]2CN(S(=O)(=O)c3ccc(C)cc3)C[C@@H]2N1C,1.63%
18,O=C1CO[C@@H]2CNC[C@H]2N1CC1CC1,0%
19,COC1CCN(CCNC(=O)NC(C)c2cccc(Cl)c2)CC1 (configuration not stated),-0.455%
20,CNC(=O)[C@H]1C[C@@H]2CN(C(=O)c3ccncc3)C[C@@H]2N1S(C)(=O)=O,2.59%
21,Cc1cn[nH]c1C1COCCN1Cc1ccsc1 (configuration not stated),-1.45%
22,CN(C)C(=O)CN1C[C@@H]2CC[C@H](C1)N(C/C=C/c1ccc(F)cc1)C2,-5.7%
23,COCCN1C(=O)CC[C@@H]2[C@H]1CCN2C(=O)N(C)C,12.9%

row,SMILES,Percent Effect
1,Cn1cc(CN2C[C@H]3CCC[C@@H](CNc4ncccn4)[C@H]3C2)cn1,-2.24%
2,C[C@H]1C[C@H]2CN(C(=O)c3ccncn3)CC[C@@H]2O1,3.76%
3,Cc1nc(-c2ccc(CC(=O)N3CCN(C(=O)C4CC4)CC3)cc2)cs1,-8.67%
4,Cc1ccc(-n2c(COCC(=O)O)nc3c(C)cccc32)nc1,5.78%
5,CCO[C@H]1CN(C(=O)c2ccnnc2)[C@@H]2COC[C@H]12,-7.56%
6,CCOCC1CN(C(=O)C2=CCCC2)Cc2cnn(CC)c21 (configuration not stated),12.8%
7,Cc1ccc(S(=O)(=O)NCCNC(=O)c2cncnc2C)cc1,5.91%
8,Cc1nc(CN2CC[C@H]3[C@@H]2CCC(=O)N3c2cnn(C)c2)cs1,-3.58%
9,Cc1cccc(C(=O)N2CCCC(c3noc(C)n3)C2)n1 (configuration not stated),-20.7%
10,CC(=O)N1C[C@H]2CNC[C@@]2(C(=O)NCCCOc2cccnc2)C1,3.58%
11,CN1C(=O)CO[C@H]2CN(C(=O)Nc3ccc(F)cc3)C[C@H]21,9.63%
12,CO[C@@H]1CN(Cc2scnc2C)[C@@H]2CCCO[C@@H]21,-51.5%
13,CCOC(=O)[C@]12CCCN(Cc3ccco3)C[C@H]1CN(CCN(C)C)C2,3.17%
14,CNC(=O)N1CC[C@@H]2CN(Cc3cccc(Cl)c3)S(=O)(=O)[C@@H]2CC1,6.19%
15,O=C(c1ccc[nH]1)N1C[C@H]2CN(Cc3cccc(F)c3)C(=O)[C@H]2C1,8.74%
16,Cc1cccc(CN2CC[C@@H]3[C@@H]2CCN3C(=O)c2cnoc2C)n1,8.49%
17,O=S(=O)(CCCn1cncn1)Cc1ccccc1Cl,0%
18,O=C(c1cscn1)N1C[C@@H]2C[C@@H](c3nnc(C4CC4)o3)O[C@@H]2C1,0.38%
19,O=C(O)c1cc(-n2cc3c(n2)CCC3)cc(S(=O)(=O)N2CCOCC2)c1,-5.92%
20,Cc1cccc(CN2C[C@H]3CCC[C@@]3(COCc3csc(C)n3)C2)n1,3.06%
21,CCN1C[C@H]2CCN(C(=O)NC)CC[C@H]2S1(=O)=O,8.02%
22,CCC1=N[C@@]2(CC[C@@H]3CN(S(=O)(=O)CC)C[C@@H]32)C(=O)N1CC(C)C,2.92%
23,CC(C)OC(=O)N1C[C@H]2CC[C@@H]1CN(Cc1cccnc1)C2,5.14%

row,SMILES,Percent Effect
1,O=C(NCCC(=O)N1CCCC1)c1cccnc1,0.943%
2,Cc1noc([C@H]2C[C@@H]3CCN(CC4CC4)C[C@H]3O2)n1,-1.9%
3,Cc1noc(C)c1CN1C[C@@H]2COC[C@H](C(=O)N3CCCCO3)[C@@H]2C1,0.259%
4,O=S(=O)(CCCn1cncn1)Cc1cccc(F)c1,3.23%
5,Cc1cnc(N2C[C@H]3CCN(CC4CC4)C[C@@H]3C2)nc1,-28.5%
6,COCCNC(=O)[C@H]1CN(Cc2sccc2C)C[C@H]2OCC[C@@H]12,2.59%
7,Cc1cccc2c1nc(COCC(=O)O)n2-c1ccsc1,5.35%
8,CC1CCCN(C(=O)c2csc(S(N)(=O)=O)c2)CC1 (configuration not stated),-0.441%
9,O=C(COCCOc1ccccc1)NC1CCN(c2ncccn2)CC1,-6.77%
10,CCc1ncncc1C(=O)NCCNS(=O)(=O)c1ccc(C)cc1,3.17% and 20.9%
11,CS(=O)(=O)N1CC[C@H]2[C@H](C[C@@H](Cn3cncn3)N2CC2CC2)C1,5%
12,CN1CCCCC1c1cncc(N2CCC(O)CC2)n1 (configuration not stated),-0.526%
13,Cc1cccc(CN2C(=O)C[C@H]3[C@@H]2CCN3Cc2ccc(F)cc2)n1,9.41%
14,Cn1cccc1C(=O)N1CC[C@H]2C[C@@H](c3ccncn3)O[C@@H]2C1,1.03%
15,Cc1noc([C@H]2C[C@@H]3CCN(CC4CCOCC4)C[C@H]3O2)n1,14.2%
16,O=C(NCC1CCOCC1)[C@@H]1C[C@@H]2[C@@H](CCN2Cc2ccoc2)O1,2.96%
17,c1ccc(CN2C[C@@H]3COC[C@]3(COCC3CCOCC3)C2)nc1,9.51%
18,CN(C)c1ncc2c(n1)CN(C1CC(C)(C)NC(C)(C)C1)C2=O,0.231%
19,Cc1ccc(-n2cc(S(=O)(=O)Nc3cccc(C(=O)O)c3C)cn2)cc1,0.726%
20,O=S(=O)(CCCn1cncn1)Cc1ccc(F)cc1Cl,96.3% and 94.5%
21,CC(C)c1nc(C(=O)N2C[C@H]3CC[C@@H]2CN(C2CCOCC2)C3)cs1,5.66%
